From PubChem
Cardio protect = modulators protecting cardiomyocytes from myocardial damage. protection from H2O2 cell death, % at 20 µM. H9c2 cardiomyocytes, H2O2 injury protection, ATPLite, 2 h. 360,000 compounds, 0.63% hits. AID 588492;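 active = compounds giving at least 50% protection of heart cells from peroxide-induced death in the single-dose screen, raw or plate-pattern-corrected value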;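 also: 0% = DMSO wells with peroxide and 100% = DMSO wells without peroxide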
MIN6 prolif-1 = inducers of beta-cell replication in MIN6 cells; 330,000 compounds, 0.29% hits; proliferation, % at 10 µM; AID 2380; MIN6 cells proliferation, ATPlite luminescence, 48 h; cells starved in 0.2% serum; 100% = growth in 10% serum;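 active = compounds whose signal lies at least 3.5 SD above the mean of all wells on their plate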;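 also: 0% = DMSO-treated cells in low-serum medium and 100% = 10% serum control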
Myeloid diff 2 = compounds promoting myeloid differentiation | 360,000 compounds, 1% hits | calls only at 10 µM | ER-HoxA9 myeloid progenitors, lysozyme-GFP differentiation, flow cytometry;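 active = normalized GFP-positive differentiation at or above the plate's own cutoff, the solvent-only control mean plus 3 SD; inconclusive = no clear call, values can overlap the other calls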;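 also: cells exposed to compound for four days before flow analysis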
ABCB6 inh 2 = inhibitors of human ABC transporter ABCB6. 360,000 compounds, 0.19% hits. Q9NP58. fluorescence ratio to DMSO, % at 10 µM. K562-ABCB6 porphyrin accumulation, flow cytometry, 1 h; active compounds read low;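 active = fluorescence ratio to DMSO below 75%, the collection mean minus 3 SD; inconclusive = too few cells collected in the well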;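 also: signal is porphyrin accumulated inside mitochondria; 100% equals median channel fluorescence of DMSO control wells; lower ratio means ABCB6 inhibition with less porphyrin fluorescence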
iPSC survival up = enhancers of human iPSC single-cell survival; hiPSC single-cell survival, ATPlite luminescence; 100% = ROCK inhibitor wells, 0% = DMSO; survival enhancement, % at 20 µM; 360,000 compounds, 0.044% hits; AID 602274; in the data active = survival enhancement above about 18%;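 also: cells exposed to compounds for 16 hours before the ATP read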
MIN6 prolif-2 = MIN6 beta-cell replication induction, confirmed. AID 463095. 920 tested, under 10 active. proliferation increase, % at 50 µM. shares compounds with MIN6 prolif-1. MIN6 beta-cell proliferation, ATPlite luminescence, 48 h; cells kept in 0.2% serum; scaled between 0.2% and 10% serum;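 active = proliferation increase above 40% at any of the four tested concentrations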
The depositor's hits bear a star; i = inactive; u = inconclusive; x = not tested or not shown; + = active, no number. Hits are enriched below; roughly 2.2% of the tested compounds scored in any of these assays.

SMILES	Cardio protect	MIN6 prolif-1	Myeloid diff 2	ABCB6 inh 2	iPSC survival up	others
O=C1CN=C(c2ccccc2)c2c(sc3c2CCCC3)N1	33	-4	i	97	-1
CCC1(C(=O)c2ccccc2)C2c3ccccc3OC(=O)C21C(C)=O (configuration not stated)	4	0	i	98	-1
CCOC(=O)[C@@]1(C#N)[C@@H]2C=CC(C(N)=O)=CN2[C@@H](C(N)=O)[C@@H]1c1cccc(Cl)c1	9	4	+	104	-2
OC(c1ccccc1)(c1ccccc1)C1CCNCC1	-1	-2	i	105	-1
C[n+]1ccc(-c2ccccc2)c2ccccc21	-20	-8	+	96	-2
Cn1cc(C(=O)NCc2ccccc2)c2ccccc21	10	-3	i	96	-1
C/C=C(\C)C(=O)N[C@@H](c1ccccc1)[C@@H](O)C(=O)O[C@H]1C[C@@]2(O)[C@@H](OC(=O)c3ccccc3)C3[C@](C)(C(=O)[C@H](OC(C)=O)C(=C1C)C2(C)C)[C@@H](O)C[C@H]1OC[C@@]31OC(C)=O (some centres not stated)	-2	-4	+	101	0
CSc1nc(Cl)c(Br)c(N2CC2)n1	51*	x	i	99	4
CC(=NNC(=S)N1CC2CCC(CC2)C1)c1nccs1	24	x	u	95	-2
CC(=O)OC[C@]12CCC(C)=C[C@H]1O[C@@H]1[C@H](O)[C@@H](OC(C)=O)[C@@]2(C)[C@]12CO2	-2	-6	+	101	-5
CC(C)c1ccc(-n2c(O)c(C=NCCN3CCNCC3)c(=O)[nH]c2=S)cc1	3	-4	+	111	-1
CC(C)n1c(O)c(C2c3cc(Cl)ccc3Oc3[nH]c(=O)n(C(C)C)c(=O)c32)c(=O)[nH]c1=O (configuration not stated)	-9	x	u	97	26*
CN1CCN(Cc2ccc(N)cc2)CC1	4	-1	i	95	0
COc1ccc(C2=NS(=O)(=O)N(C)C(C(=O)N3CCC4(CC3)OCCO4)=C2)cc1OC	0	2	i	97	0
COC(=O)C1=C(c2cccc(C#N)c2)C[C@@H]2CC[C@H]1N2C(=O)NCc1ccco1	5	1	i	98	-3
O=C1CN=C(c2ccccc2)c2oc3ccc(Br)cc3c2N1	1	-1	i	101	1
CCCCCCn1c(N)c(C(=O)NCCN2CCOCC2)c2nc3ccccc3nc21	12	-5	i	129	0
COc1ccc(C(=O)N/N=C/C23CC[C@@H](O)CC2(O)CC[C@@H]2[C@@H]3CCC3(C)C(C4=CC(=O)OC4)CCC23O)cc1 (some centres not stated)	-1	-4	+	121	1
O=c1c2ccccc2nc(CSc2ncnc3nc[nH]c23)n1-c1ccc(Cl)c(Cl)c1	68*	-1	i	88	0
COc1cc(/C=C/[N+](=O)[O-])ccc1O	31	-9	+	100	-1
CCC(c1nnnn1Cc1ccccc1)N1CCC(n2c(=O)[nH]c3ccccc32)CC1 (configuration not stated)	51*	x	i	87	0
CN1CCN(c2nc3ccccc3o2)CC1	3	7.3*	i	104	0	MIN6 prolif-2=-2
COc1ccc(OC)c(NC2=NCCCS2)c1	5	-5	+	114	-1
CCC(C)N1C(=O)NC(=O)C2(Cc3c(ccc4ccccc34)N(C)C2)C1=O (configuration not stated)	69*	2	i	89	-1
CC/C(=N\NC(=O)c1ccccc1Cl)c1c(O)n(C2CCCCC2)c(=O)[nH]c1=O	-3	0	i	101	0
SMILES	Cardio protect	MIN6 prolif-1	Myeloid diff 2	ABCB6 inh 2	iPSC survival up	others
C=C(C=O)CC1CC(O)[C@]2(C)OC3CC4OC5C[C@]6(C)O[C@]7(C)CCC8OC9C[C@]%10(C)OC%11C(C)=CC(=O)OC%11CC%10OC9C[C@@H](C)C8OC7CC6O[C@]5(C)CC5OC5C4OC3CC2O1 (some centres not stated)	-36	-8	u	98	40*
COc1ccc(-c2cc(=O)c3c(OC)c(OC)c(OC)cc3o2)cc1	1	9.3*	i	96	1	MIN6 prolif-2=-2
COc1cccc(-n2c(/C=C/c3ccccn3)nc3ccccc3c2=O)c1	17	8.5*	i	100	-1	MIN6 prolif-2=-6
CCCCCCn1c(O)c(C=NCCCn2ccnc2)c(=O)[nH]c1=O	4	-2	i	112	1
CC(C)OCCCNC(=O)c1c(N)n(CC2CCCO2)c2nc3ccccc3nc12 (configuration not stated)	6	-3	+	103	2
N[C@@H](Cc1c[nH]c2ccccc12)c1nnc(SCc2ccc(Cl)cc2)o1	-2	-2	i	71*	2
COC(=O)C1=C(c2cccc(OCc3ccccc3)c2)C[C@@H]2CC[C@H]1N2C(=O)NCc1ccc(C(C)(C)C)cc1	-6	-7	i	97	0
CC1([N+](=O)[O-])COP(=O)(Nc2cccc(F)c2)OC1 (configuration not stated)	-1	x	i	103	3
NS(=O)(=O)c1ccc(N=Cc2c(O)n(-c3ccccc3)c(=O)[nH]c2=O)cc1	8	8.2*	i	100	1	MIN6 prolif-2=3
COc1cc2c(c(OC)c1OC)-c1ccc(OC)c(=O)cc1C(N)CC2 (configuration not stated)	7	x	x	102	-2
O=C(Nc1cccc(OC(=O)N2CCOCC2)c1)N1CCOCC1	1	0	i	92	1
C=CCn1c(O)c(C(CC)=NCc2ccco2)c(=O)[nH]c1=O	6	6.2*	i	94	0	MIN6 prolif-2=0
C[C@]12CCC3C(CC[C@H]4C[C@@H](O)CC[C@]34C)C1C[C@@H](O)[C@]2(C)O (some centres not stated)	5	-2	i	97	8
COc1ccc(C)cc1NC1=NC(C)(C)CS1	0	4	i	95	-2
CCOC(=O)c1cccc(C2=C(CNC(=O)c3cccnc3)[C@H]3CC[C@@H](C2)N3Cc2ccccc2)c1	55*	x	i	97	5
CCC(C)C1N=C(c2ccccc2)c2cc(Cl)ccc2N(CC(=O)NCc2ccco2)C1=O (configuration not stated)	-16	-1	i	101	-2
